The results in this text go back to PubChem BioAssay AID1347087 (National Center for Advancing Translational Sciences (NCATS), 2019).

Values joined by “and” are separate entries in the source; they are usually repeats but may differ in a detail not shown here. Equal entries are not always repeated. Inconclusive results are not listed. Active and inactive are the calls of the source. Calls come from the whole dose curve.

A short description of the experiment: qHTS for Inhibitors of the Functional Ribonucleoprotein Complex (vRNP) of Lassa (LASV) Arenavirus: LASV Confirmatory Screen - GLuc reporter signal. The conditions noted are these: LASV minigenome vRNP, Gaussia luciferase reporter; series mostly up to 53.9 µM; activity, negative = inhibition: at the top concentration.
As for `CC(C)=CCC/C(C)=C/CC/C(C)=C/CC[C@]1(C)CCc2c(C)c(O)c(C)c(C)c2O1`, the activity, negative = inhibition is -9.56% [at 6 µM] (inactive).

For `O=C(Nc1ccc([N+](=O)[O-])cc1Cl)c1cc(Cl)ccc1O`, the Potency was 0.968 µM (active).

On to `COCCOC(=O)C1=C(C)NC(C)=C(C(=O)OC/C=C/c2ccccc2)C1c1cccc([N+](=O)[O-])c1` (stereo not given), for which the Potency was 27.3 µM (active).

As for `CCc1cncnc1N1CCN(Cc2nc3ccc(C(F)(F)F)cc3[nH]2)CC1`, the Potency is 3.95 µM (active).

For `CC(=O)[C@H]1CC[C@H]2[C@@H]3CCC4=CC(=O)CC[C@]4(C)[C@H]3CC[C@]12C`, the Potency was 21.7 µM (active).

Turning to `CCN(CC)C(=O)N[C@@H]1C=C2c3cccc4[nH]cc(c34)C[C@@H]2N(C)C1`, the “activity, negative = inhibition” value is -9.43% (inactive).

As for `COc1ccc2c(c1OC)CN1CCc3cc4c(cc3C1C2)OCO4` (stereo not given), the Potency was 21.7 µM (active).

As to `CCCCC[C@H](O)/C=C/C=C/C/C=C\CCCC(=O)O`, the activity, negative = inhibition is 4.46% [at 0.666 µM] (inactive).

As for `O=C1Cc2cc(CCN3CCN(c4nsc5ccccc45)CC3)c(Cl)cc2N1`, the Potency was 2.17 µM (active) and 3.43 µM (active).

Take `CCOC(=O)OCC/C(SC(=O)OCC)=C(\C)N(C=O)Cc1cnc(C)nc1N`: the “activity, negative = inhibition” value was -20.6% (inactive).

`CCC1OC2(C)C(O)C(/C=C/C=C/C=C/c3oc(=O)cc(OC)c3C)OC1(C)C2OC(C)=O` (stereo not given): the Potency is 0.137 µM (active).

For the compound `S=C(NCc1ccc2c(c1)OCO2)N1CCN(c2ncnc3c2oc2ccccc23)CC1`, the Potency is 1.77 µM (active).

`CC12C(=O)OC(=O)C1(C)C1CCC2O1` (stereo not given): the Potency is 9.68 µM (active).

Take `Cc1ccc2c(c1)C1CN(C)CCC1N2` (stereo not given): the “activity, negative = inhibition” value was -9.24% [at 19.4 µM] (inactive).

For the compound `COc1cc2c(cc1OC)CC(=O)N(CCCN(C)C[C@H]1Cc3cc(OC)c(OC)cc31)CC2`, the “activity, negative = inhibition” value is -2.12% (inactive).

With `CCn1c(-c2nonc2N)nc2cnc(Oc3cccc(NC(=O)c4ccc(OCCN5CCOCC5)cc4)c3)cc21`, the Potency is 2.73 µM (active).

For the compound `CCC(C)c1nccnc1OC` (stereo not given), the “activity, negative = inhibition” value was -7.88% [at 110 µM] (inactive).

As for `CC[C@@]1([C@@H]2O[C@@H]([C@H]3O[C@@](O)(CO)[C@H](C)C[C@H]3C)C[C@H]2C)CC[C@H]([C@]2(C)CC[C@]3(C[C@H](O)[C@@H](C)[C@@H]([C@@H](C)[C@@H](OC)[C@H](C)C(=O)O)O3)O2)O1`, the Potency was 0.335 µM (active).

As for `Cn1cc(-c2ccncc2)c(-c2ccc(OCc3ccc4ccccc4n3)cc2)n1`, the Potency was 24.3 µM (active).

Take `CC(=O)OCC(=O)[C@@]12N=C(C)O[C@H]1C[C@H]1[C@@H]3CCC4=CC(=O)C=C[C@]4(C)[C@@H]3[C@@H](O)C[C@@]12C`: the “activity, negative = inhibition” value is -10.9% (inactive).

For the compound `Clc1nccc2c1ccc1ccccc12`, the “activity, negative = inhibition” value was -9.94% (inactive).

For `Fc1ccc(CNc2ncnc3ccc(F)cc23)cc1`, the Potency is 6.85 µM (active).

As to `CC1OC(=O)[C@@H](C(C)C)NC(=O)C(C(C)C)OC(=O)[C@H](C(C)C)NC(=O)C(C)OC(=O)[C@@H](C(C)C)NC(=O)C(C(C)C)OC(=O)[C@H](C(C)C)NC(=O)C(C)OC(=O)[C@@H](C(C)C)NC(=O)C(C(C)C)OC(=O)[C@H](C(C)C)NC1=O` (stereo not given in full), the Potency was 0.153 µM (active).

For `CC(O)(P(=O)(O)O)P(=O)(O)O`, the “activity, negative = inhibition” value is -2.68% (inactive).

Turning to `Oc1cc(Cl)ccc1Oc1ccc(Cl)cc1Cl`, the Potency is 25 µM (active).
